Target: AGT mutant of Example 4 (GST fusion) (Homo sapiens, UniProt P16455 SEQ:1-207, Gly131Lys, Gly132Thr, Met134Leu, Arg135Ser, Asn157Gly, Ser159Glu)
Test: competition; reactivity with BG-modified oligonucleotide
Details: tags: N-terminal GST (pGEX-2T); ssDNA; O6-benzylguanine at position 14
Method: Reactivity against DNA-based substrates measured with a BG-Cy3 assay: BG-Cy3 is prepared by reacting the previously described O⁶-(4-aminomethyl-benzyl)guanine (Keppler et al., NatureBiotechnol. 21:86-89, 2003) with the commercially available N-hydroxysuccinimide ester of Cy3, (Cy3-NHS, Amersham). The coupling reaction is performed at ambient temperature in N,N-dimethylformamide in the presence of 1 eq. of triethylamine. The BG-Cy3 conjugate is purified by reversed-phase HPLC on a C18-column by using linear gradients from 0.1% trifluoroacetic acid to acetonitrile. After solvent evaporation BG-Cy3 is dissolved in dimethyl sulfoxide and stored at −20° C. For measuring the reactivity with DNA-based substrates, a reaction mixture containing different concentrations (0 to 5 µM) of oligonucleotide SEQ ID NO:2 (modified in position 14), GST-AGT fusion protein at 0.2 µM and BG-Cy3 at […] in reaction buffer (50 mM HEPES, pH 7.2, 1 mM DTT, […] BSA) is incubated in microtiterplates. Fluorescence of the Cy3 derivative (excitation 519 nm, emission at 572 nm) is measured on a Spectramax Gemini plate reader (Molecular Devices).

Chain of AGT mutant of Example 4 (GST fusion) (P16455 whole entry G131K/G132T/M134L/R135S/N157G/S159E, the tested form may be a part): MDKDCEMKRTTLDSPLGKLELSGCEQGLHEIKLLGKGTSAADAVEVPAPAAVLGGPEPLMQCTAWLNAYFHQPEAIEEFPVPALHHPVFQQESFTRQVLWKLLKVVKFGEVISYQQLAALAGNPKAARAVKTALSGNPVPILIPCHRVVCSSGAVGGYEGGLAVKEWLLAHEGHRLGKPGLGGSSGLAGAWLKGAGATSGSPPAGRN

Sequence	binding signal [fold reduced vs PGEG-hAGT]
GTGGTGGGCAGCTGAGGCGTGG	≥ 1000

— US20070207532, “Mutants Of O6-Alkylguanine-Dna Alkyltransferase” (published 2007)
